Assay results: PubChem BioAssay (Tox21)
Values joined by “and” are separate entries in the source; they are usually repeats but may differ in a detail not shown here. Equal entries are not always repeated. Results filed as inconclusive are left out. The source holds several records for some structures; these can differ, active in one and inactive in another. Active and inactive are the calls of the source. Unless noted, calls follow the shape of the dose curve; as a rule, active = well fitted curve in the direction sought with a large enough effect in the repeat runs; inconclusive = weak or mixed curves; inactive = no such curve, though single readings can be large; an effect the other way counts as inactive or inconclusive.

Tests used:
[1] = qHTS assay to identify aromatase inhibitors - cell viability counter screen (AID 743084);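 also: cells stimulated with testosterone during compound exposure; nearly all actives have a fitted effect of over 55% in size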
[2] = biological target: Aryl hydrocarbon receptor (Homo sapiens) (UniProt P35869); test: qHTS assay to identify small molecule that activate the aryl hydrocarbon receptor (AhR) signaling pathway (AID 743085);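 also: HG2L7.5c1 human HepG2 liver cells with stably integrated DRE-driven firefly reporter; series mostly up to about 70 µM; nearly all actives have a fitted effect of over 15% in size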
How it was run: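 Luminescence (ONE-Glo) from a dioxin-responsive-element luciferase reporter in HG2L7.5c1 HepG2 cells after 24 hr compound exposure at 37C; viability measured by CellTiter-Fluor fluorescence beforehand.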

[3] = qHTS assay to identify small molecule that activate the aryl hydrocarbon receptor (AhR) signaling pathway - cell viability counter screen (AID 743086);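 also: HepG2 liver cells carrying the AhR DRE luciferase reporter; series mostly up to about 70 µM; nearly all actives have a fitted effect of over 45% in size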
How it was run: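 Cytotoxicity counter screen: CellTiter-Fluor signal (30 min, 37 C) in 4000 HepG2 cells/well carrying the DRE-luciferase reporter, following 24 h compound exposure at 37 C.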

[4] = biological target: Peroxisome proliferator-activated receptor gamma (Homo sapiens) (UniProt P37231); test: qHTS assay to identify small molecule agonists of the peroxisome proliferator-activated receptor gamma (PPARg) signaling pathway (AID 743094; active = well fitted activation curve with a large enough effect in the signal ratio in the repeat runs, not every such curve was filed as active; the % refers to the signal ratio)
How it was run: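 Agonism was assessed in a beta-lactamase reporter system, HEK293H cells with a stably integrated UAS-bla construct under PPARg control; the 17 h treatment at 37C preceded a 1 h room-temperature FRET substrate read.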

[5] = biological target: Peroxisome proliferator-activated receptor gamma (Homo sapiens) (UniProt P37231); test: qHTS assay to identify small molecule antagonists of the peroxisome proliferator-activated receptor gamma (PPARg) signaling pathway (AID 743191; calls by dose curve; also: series mostly up to about 63 µM; nearly all actives have a fitted effect of over 30% in size)
How it was run: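 Beta-lactamase reporter under UAS control in HEK293H PPARg-bla cells; compound treatment 17 h at 37C. Read-out: fluorescence intensity after 1 h room-temperature incubation with LiveBLAzer B/G FRET substrate.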

[6] = qHTS assay to identify small molecule antagonists of the peroxisome proliferator-activated receptor gamma (PPARg) signaling pathway - cell viability counter screen (AID 743194); also: nearly all actives have a fitted effect of over 55% in size
How it was run: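 Viability was measured as CellTiter-Glo luminescence in GeneBLAzer PPARg UAS-bla HEK293H cells. These cells had been exposed 17 h at 37 C to compounds together with rosiglitazone at 50 nM final, with the beta-lactamase readout taken in the same wells.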

[7] = qHTS assay for small molecule agonists of the antioxidant response element (ARE) signaling pathway (AID 743202; active = well fitted activation curve with a large enough effect in the signal ratio in the repeat runs, not every such curve was filed as active; the % refers to the signal ratio)
How it was run: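 Beta-lactamase reporter activity, read as fluorescence intensity, reflects ARE/Nrf2 pathway induction in HepG2 cells after 16 h compound exposure at 37 C; substrate loading was 2 h at room temperature.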

[8] = qHTS assay for small molecule agonists of the antioxidant response element (ARE) signaling pathway - cell viability counter screen (AID 743203; calls by dose curve; also: nearly all actives have a fitted effect of over 55% in size)
How it was run: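 ATP content via CellTiter-Glo luminescence served as the viability measure. Cells: ARE-bla HepG2, 2,000 per well. Exposure: 16 hrs, 37C/5% CO2.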

[9] = qHTS assay for small molecule activators of the heat shock response signaling pathway - cell viability counter screen (AID 743209); also: nearly all actives have a fitted effect of over 50% in size
How it was run: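 Compounds dissolved in DMSO were added to overnight-plated HSE-bla HeLa cells and left 5 h at 37 C. Cell viability was quantified by luminescence using CellTiter-Glo.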

[10] = qHTS assay for small molecule activators of the heat shock response signaling pathway (AID 743210; active = well fitted activation curve with a large enough effect in the signal ratio in the repeat runs, with a control signal flat, not every such curve was filed as active; the % refers to the signal ratio;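 also: HeLa cells with beta-lactamase reporter driven by heat shock elements; series mostly up to about 63 µM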)
How it was run: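 Fluorescence from a cleaved B/G FRET substrate (2.5 h, room temp) reports HSE-driven beta-lactamase in HeLa cells treated 5 h at 37 C with DMSO-dissolved compounds.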

[11] = qHTS assay to identify small molecule agonists of the peroxisome proliferator-activated receptor delta (PPARd) signaling pathway - cell viability counter screen (AID 743211); also: nearly all actives have a fitted effect of over 55% in size
How it was run: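 Viability was measured as CellTiter-Glo luminescence (30 min, room temperature) in the same wells as the beta-lactamase readout. GeneBLAzer PPARd UAS-bla HEK293H cells received compound after 5 h plating and were incubated 17 h at 37 C.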

[12] = biological target: Peroxisome proliferator-activated receptor delta (Homo sapiens) (UniProt Q03181); test: qHTS assay to identify small molecule agonists of the peroxisome proliferator-activated receptor delta (PPARd) signaling pathway (AID 743212; calls by dose curve)
How it was run: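 Steps: seed PPARd-bla HEK293H cells; incubate 5 h, 37 C, 5% CO2; add compounds in DMSO; incubate, 37 C; add LiveBLAzer B/G FRET substrate; hold 2 h at room temperature; measure fluorescence.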

[13] = biological target: Peroxisome proliferator-activated receptor delta (Homo sapiens) (UniProt Q03181); test: qHTS assay to identify small molecule antagonists of the peroxisome proliferator-activated receptor delta (PPARd) signaling pathway (AID 743215; active = well fitted inhibition curve with a large enough effect in the signal ratio in the repeat runs, not every such curve was filed as active; the % refers to the signal ratio;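 also: cells stimulated with agonist L165041 at 300 nM final during compound exposure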; also: potency is read from the fitted curve at half-maximal effect)
How it was run: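 Here, a reporter line (HEK293H, beta-lactamase under a UAS) measures PPARd signaling. Compounds are tested against agonist L165041 at 300 nM final concentration over 17 h at 37 C, with fluorescence read after substrate.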

[14] = qHTS assay to identify small molecule agonists of the farnesoid-X-receptor (FXR) signaling pathway - cell viability counter screen (AID 743218); also: nearly all actives have a fitted effect of over 45% in size
How it was run: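 Quantitative HTS counter screen measuring ATP-based viability via CellTiter-Glo luminescence in HEK 293T cells carrying a UAS-driven beta-lactamase reporter, after 16 h compound exposure at 37 C.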

[15] = biological target: Vitamin D3 receptor (Homo sapiens) (UniProt P11473); test: qHTS assay to identify small molecule agonists of the vitamin D receptor (VDR) signaling pathway (AID 743222; calls by dose curve)
How it was run: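 Tox21 cell reporter format: VDR-bla line, 16 h compound exposure in 5% CO2 at 37C, then fluorescence intensity after 2 h with LiveBLAzer B/G FRET substrate.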

[16] = biological target: Vitamin D3 receptor (Homo sapiens) (UniProt P11473); test: qHTS assay to identify small molecule antagonists of the vitamin D receptor (VDR) signaling pathway (AID 743223; active = well fitted inhibition curve with a large enough effect in the signal ratio in the repeat runs, not every such curve was filed as active; the % refers to the signal ratio)
How it was run: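 Antagonist mode: compound added to VDR-bla cells alongside agonist 1alpha,25-dihydroxyvitamin D3 (3 nM final), incubation 16 h at 37C. Read-out is LiveBLAzer FRET fluorescence, 2 h at room temperature.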

[17] = qHTS assay to identify small molecule antagonists of the peroxisome proliferator-activated receptor delta (PPARd) signaling pathway - cell viability counter screen (AID 743213); also: nearly all actives have a fitted effect of over 50% in size
How it was run: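 PPARd-bla HEK293H cells (3000/well) got compound plus 300 nM L165041 agonist for 17 h at 37 C. Viability in the same wells came from CellTiter-Glo luminescence after 30 min at room temperature.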

[18] = qHTS assay to identify small molecule antagonists of the farnesoid-X-receptor (FXR) signaling pathway - cell viability counter screen (AID 743221; active = well fitted cell-killing curve with a large enough effect in the repeat runs, not every such curve was filed as active; also: nearly all actives have a fitted effect of over 50% in size)
How it was run: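 Cytotoxicity counter screen run in the FXR-bla reporter wells: HEK 293T cells exposed to compound with 50 uM (final) chenodeoxycholic acid for 16 h, 37 C, then viability measured by CellTiter-Glo luminescence after 30 min, room temperature.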

[19] = biological target: Bile acid receptor (Homo sapiens) (UniProt Q96RI1); test: qHTS assay to identify small molecule antagonists of the farnesoid-X-receptor (FXR) signaling pathway (AID 743217; active = well fitted inhibition curve with a large enough effect in the signal ratio in the repeat runs, not every such curve was filed as active; the % refers to the signal ratio)
How it was run: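 Test compounds are pin-transferred onto FXR-bla HEK 293T cells, then chenodeoxycholic acid is added at 50 uM final. After 16 h at 37 °C, LiveBLAzer B/G substrate is applied for 2 h at room temperature and fluorescence read.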
% is scaled to controls: 0 for no effect and ±100 for the full control effect.

Sequence of Peroxisome proliferator-activated receptor gamma (Homo sapiens) (P37231 whole entry, looked up): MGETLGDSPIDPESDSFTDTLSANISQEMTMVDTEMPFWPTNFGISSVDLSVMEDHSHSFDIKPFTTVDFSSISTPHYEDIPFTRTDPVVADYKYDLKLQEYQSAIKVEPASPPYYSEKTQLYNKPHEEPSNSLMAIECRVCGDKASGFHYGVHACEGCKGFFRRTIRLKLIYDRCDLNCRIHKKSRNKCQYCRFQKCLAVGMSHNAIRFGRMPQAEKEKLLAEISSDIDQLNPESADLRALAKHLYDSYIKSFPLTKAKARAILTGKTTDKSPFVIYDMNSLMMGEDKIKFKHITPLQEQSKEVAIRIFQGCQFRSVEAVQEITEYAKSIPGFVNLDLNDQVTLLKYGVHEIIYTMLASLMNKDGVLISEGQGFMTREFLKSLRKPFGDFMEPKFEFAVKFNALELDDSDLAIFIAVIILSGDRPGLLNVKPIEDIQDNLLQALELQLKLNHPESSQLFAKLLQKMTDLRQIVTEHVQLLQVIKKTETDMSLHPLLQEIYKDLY
Sequence of Vitamin D3 receptor (Homo sapiens) (P11473 whole entry, looked up): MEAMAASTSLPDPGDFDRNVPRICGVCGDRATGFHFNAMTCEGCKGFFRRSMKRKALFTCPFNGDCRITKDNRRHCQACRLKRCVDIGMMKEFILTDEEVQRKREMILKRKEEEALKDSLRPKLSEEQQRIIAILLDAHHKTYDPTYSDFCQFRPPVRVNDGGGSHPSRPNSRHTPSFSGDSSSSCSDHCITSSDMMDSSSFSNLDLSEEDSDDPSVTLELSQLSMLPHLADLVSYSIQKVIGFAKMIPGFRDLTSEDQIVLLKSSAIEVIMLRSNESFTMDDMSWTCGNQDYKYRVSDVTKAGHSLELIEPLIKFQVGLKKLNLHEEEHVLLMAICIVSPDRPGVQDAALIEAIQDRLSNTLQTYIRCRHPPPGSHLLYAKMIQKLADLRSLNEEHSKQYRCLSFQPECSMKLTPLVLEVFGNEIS
Sequence of Peroxisome proliferator-activated receptor delta (Homo sapiens) (Q03181 whole entry, looked up): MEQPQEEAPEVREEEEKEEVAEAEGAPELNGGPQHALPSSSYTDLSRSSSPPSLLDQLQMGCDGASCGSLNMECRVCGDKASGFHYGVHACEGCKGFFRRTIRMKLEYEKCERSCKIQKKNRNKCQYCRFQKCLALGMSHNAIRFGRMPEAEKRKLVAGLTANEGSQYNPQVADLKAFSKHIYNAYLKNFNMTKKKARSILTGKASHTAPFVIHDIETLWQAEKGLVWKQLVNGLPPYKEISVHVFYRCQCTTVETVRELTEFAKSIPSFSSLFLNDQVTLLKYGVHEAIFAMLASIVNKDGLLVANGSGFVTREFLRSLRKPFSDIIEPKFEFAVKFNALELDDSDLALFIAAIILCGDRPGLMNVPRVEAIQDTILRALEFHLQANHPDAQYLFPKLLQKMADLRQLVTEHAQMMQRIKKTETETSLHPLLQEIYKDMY
Sequence of Bile acid receptor (Homo sapiens) (Q96RI1 whole entry, looked up): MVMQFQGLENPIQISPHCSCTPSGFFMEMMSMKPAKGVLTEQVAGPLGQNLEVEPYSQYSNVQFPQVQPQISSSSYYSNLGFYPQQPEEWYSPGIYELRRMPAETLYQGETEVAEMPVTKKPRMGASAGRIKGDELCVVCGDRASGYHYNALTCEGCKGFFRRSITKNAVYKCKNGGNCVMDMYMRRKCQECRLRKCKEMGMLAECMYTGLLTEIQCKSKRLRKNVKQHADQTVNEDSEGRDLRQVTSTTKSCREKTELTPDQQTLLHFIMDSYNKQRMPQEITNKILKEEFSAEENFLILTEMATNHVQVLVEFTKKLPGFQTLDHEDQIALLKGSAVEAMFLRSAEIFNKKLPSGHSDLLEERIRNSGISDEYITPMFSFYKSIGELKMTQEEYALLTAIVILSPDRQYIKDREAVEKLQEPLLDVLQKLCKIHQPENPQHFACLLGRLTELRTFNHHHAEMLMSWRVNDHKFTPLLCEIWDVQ
Sequence of Aryl hydrocarbon receptor (Homo sapiens) (P35869 whole entry, looked up): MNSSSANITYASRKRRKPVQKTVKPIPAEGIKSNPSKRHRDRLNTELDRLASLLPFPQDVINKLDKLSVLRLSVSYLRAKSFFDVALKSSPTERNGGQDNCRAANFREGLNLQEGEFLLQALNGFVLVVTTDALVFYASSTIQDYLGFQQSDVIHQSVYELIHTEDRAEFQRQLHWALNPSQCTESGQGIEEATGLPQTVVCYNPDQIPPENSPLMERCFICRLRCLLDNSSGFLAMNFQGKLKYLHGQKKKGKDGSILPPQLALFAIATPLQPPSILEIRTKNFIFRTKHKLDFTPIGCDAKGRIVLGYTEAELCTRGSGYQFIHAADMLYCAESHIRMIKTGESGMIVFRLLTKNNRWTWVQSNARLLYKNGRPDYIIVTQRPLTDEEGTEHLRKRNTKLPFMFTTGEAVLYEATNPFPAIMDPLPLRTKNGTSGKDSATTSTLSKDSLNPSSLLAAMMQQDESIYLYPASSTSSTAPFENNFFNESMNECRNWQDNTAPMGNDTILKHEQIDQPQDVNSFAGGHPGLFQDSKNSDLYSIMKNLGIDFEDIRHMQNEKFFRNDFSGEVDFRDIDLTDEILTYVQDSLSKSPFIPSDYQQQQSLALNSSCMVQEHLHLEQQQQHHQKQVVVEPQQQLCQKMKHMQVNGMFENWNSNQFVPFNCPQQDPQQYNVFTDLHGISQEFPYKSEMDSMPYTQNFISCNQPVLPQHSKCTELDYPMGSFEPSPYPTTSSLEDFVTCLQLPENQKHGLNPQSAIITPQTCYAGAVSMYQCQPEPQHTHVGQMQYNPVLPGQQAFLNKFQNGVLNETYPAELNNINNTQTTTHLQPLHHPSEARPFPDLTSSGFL

CCN(CC)CCCC(C)Nc1ccnc2cc(Cl)ccc12 (stereo not given)
inactive: Potency [1] | Potency [2] | outcome [3] | outcome [4] | outcome [5] | outcome [6] | activation [7] -11.9% [at 8.36 µM] | viability change, negative = cytotoxic [8] -7.65% [at 8.36 µM] | outcome [9] | Potency [10] | outcome [11] | outcome [12] | Potency [13] | Potency [14] | outcome [15] | activity change, negative = inhibition [16] 1.54% [at 6.95 µM]

CC(C)c1ccc(S(=O)(=O)O)cc1
inactive: Potency [1] | Potency [2] | outcome [3] | outcome [4] | outcome [5] | outcome [6] | Potency [7] | outcome [8] | outcome [9] | Potency [10] | outcome [11] | outcome [17] | Potency [18]

c1ccc2c(c1)ccc1ccccc12
inactive: Potency [1] | Potency [2] | outcome [3] | outcome [4] | outcome [5] | outcome [6] | Potency [7] | outcome [8] | outcome [9] | Potency [10] | outcome [11] | outcome [12] | Potency [13] | outcome [19] | Potency [14] | Potency [18] | outcome [15] | outcome [16]

CCCCCCCCCC
inactive: Potency [1] | Potency [2] | outcome [3] | outcome [4] | outcome [5] | outcome [6] | Potency [7] | outcome [8] | outcome [9] | Potency [10] | outcome [11] | outcome [12] | Potency [13] | outcome [19] | Potency [14] | Potency [18] | outcome [15] | outcome [16]

O=C(O)CCCC[C@@H]1SC[C@@H]2NC(=O)N[C@@H]21
inactive: Potency [1] | Potency [2] | outcome [3] | outcome [4] | outcome [5] | outcome [6] | Potency [7] | outcome [8] | outcome [9] | Potency [10] | outcome [11] | outcome [12] | outcome [17] | Potency [13] | Potency [14] | outcome [15] | outcome [16]

CCCCC(CC)COC(=O)CCCCC(=O)OCC(CC)CCCC (stereo not given)
inactive: Potency [1] | Potency [2] | outcome [3] | outcome [4] | outcome [5] | outcome [6] | Potency [7] | outcome [8] | outcome [9] | Potency [10] | outcome [11] | outcome [12] | Potency [13] | outcome [19] | Potency [18] | outcome [15] | outcome [16]

C=CCOC(=O)c1ccccc1C(=O)OCC=C
inactive: Potency [1] | Potency [2] | outcome [3] | outcome [4] | outcome [5] | outcome [6] | Potency [7] | outcome [8] | outcome [9] | Potency [10] | outcome [11] | outcome [17] | outcome [19] | Potency [18]

O=C(O)c1cc(C(=O)O)cc(S(=O)(=O)O)c1
inactive: Potency [1] | Potency [2] | outcome [3] | outcome [4] | outcome [5] | outcome [6] | Potency [7] | outcome [8] | outcome [9] | Potency [10] | outcome [11] | outcome [12] | outcome [17] | Potency [13] | outcome [19] | outcome [15] | outcome [16]

Nc1ccccc1[N+](=O)[O-]
inactive: Potency [1] | Potency [2] | outcome [3] | outcome [4] | outcome [5] | outcome [6] | Potency [7] | outcome [8] | outcome [9] | Potency [10] | outcome [11] | outcome [12] | Potency [13] | outcome [19]

CCCCCCCCCCCCc1ccccc1
inactive: Potency [1] | Potency [2] | outcome [3] | outcome [4] | outcome [5] | outcome [6] | Potency [7] | outcome [8] | outcome [9] | Potency [10] | outcome [11] | outcome [12] | outcome [17] | Potency [13] | outcome [19] | Potency [14] | outcome [15] | outcome [16]

CCCCCCCCCCCCS
inactive: Potency [1] | Potency [2] | outcome [3] | outcome [4] | outcome [5] | outcome [6] | Potency [7] | outcome [8] | outcome [9] | Potency [10] | outcome [11] | outcome [12] | outcome [17] | Potency [13] | Potency [14] | Potency [18] | outcome [15] | outcome [16]

ON=C1CCCCC1
inactive and 43.6 µM (active): Potency [13]
inactive: Potency [1] | Potency [2] | outcome [3] | outcome [4] | outcome [5] | outcome [6] | Potency [7] | outcome [8] | outcome [9] | Potency [10] | outcome [11] | outcome [12] | outcome [17] | Potency [18] | outcome [15] | outcome [16]

CCCC(C)=O
inactive: Potency [1] | Potency [2] | outcome [3] | outcome [4] | outcome [5] | outcome [6] | Potency [7] | outcome [8] | outcome [9] | Potency [10] | outcome [11] | outcome [12] | outcome [17] | Potency [13] | outcome [19] | Potency [14] | Potency [18]

CC1CCC2CC1C2(C)C (stereo not given)
inactive: Potency [1] | Potency [2] | outcome [3] | outcome [4] | outcome [5] | outcome [6] | Potency [7] | outcome [8] | outcome [9] | Potency [10] | outcome [11] | outcome [17] | outcome [19] | Potency [14]

CCCCCC/C(C=O)=C\c1ccccc1
inactive: Potency [1] | Potency [2] | outcome [3] | outcome [4] | outcome [5] | outcome [6] | Potency [7] | outcome [8] | outcome [9] | Potency [10] | outcome [11] | outcome [12] | outcome [17] | Potency [13] | outcome [19] | Potency [18] | outcome [15] | outcome [16]

CC(=O)Nc1ccccc1
inactive: Potency [1] | Potency [2] | outcome [3] | outcome [4] | outcome [5] | outcome [6] | Potency [7] | outcome [8] | outcome [9] | Potency [10] | outcome [11] | outcome [12] | Potency [13] | outcome [19] | Potency [14] | Potency [18] | outcome [15]

COS(C)(=O)=O
inactive: Potency [1] | Potency [2] | outcome [3] | outcome [4] | outcome [5] | outcome [6] | Potency [7] | outcome [8] | outcome [9] | Potency [10] | outcome [11] | outcome [12] | outcome [17] | Potency [13] | Potency [14] | outcome [15] | outcome [16]
